According to PubChem BioAssay (NCI):
About 83,000 compounds went through this panel and 20% of them were active in at least one assay; those are over-represented in the sample as a whole.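 Cells were grown in 96-well plates and exposed to the test compound at a single concentration for 48 hours; results are reported as percent growth, with values below 10 considered active.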 Active and inactive are the calls of the source.

Key:
Experiment in all cases: NCI-60 one-dose screen, 48 h (100 = growth as untreated, 0 = no growth, -100 = all killed)
Settings in all cases: 10 µM unless noted
[1] = tested on: SR leukemia
[2] = tested on: RPMI-8226 leukemia
[3] = tested on: OVCAR-8 ovarian
[4] = tested on: OVCAR-5 ovarian
[5] = tested on: OVCAR-4 ovarian
[6] = tested on: SK-OV-3 ovarian
[7] = tested on: IGROV1 ovarian
[8] = tested on: OVCAR-3 ovarian
[9] = tested on: HS 578T breast
[10] = tested on: NCI/ADR-RES ovarian
[11] = tested on: T-47D breast
[12] = tested on: BT-549 breast
[13] = tested on: MDA-MB-435 melanoma
[14] = tested on: SW-620 colon
[15] = tested on: MCF7 breast
[16] = tested on: HCT-116 colon
[17] = tested on: KM12 colon
[18] = tested on: HCC-2998 colon

Measured: growth

CCOC(=O)NCCCC(=O)NCCc1ccccc1
inactive: [1] 106% | [2] 110% | [3] 104% | [4] 118% | [5] 107% | [6] 108% | [7] 106% | [8] 108% | [9] 106% | [10] 104% | [11] 100% | [12] 110% | [13] 109% | [14] 111% | [15] 97.8% | [16] 97.6% | [17] 96.6%

Cc1ccc2c(c1)=C/C(=C\c1cc(-c3ccccc3)[nH]c1O)C(=O)N=2
inactive: [1] 14.1% | [2] 33.8% | [3] 50.6% | [4] 78.9% | [5] 59.7% | [6] 65.7% | [7] 40.7% | [8] 16.1% | [9] 41.9% | [10] 43.7% | [11] 40.2% | [12] 29.9% | [14] 32.8% | [15] 21.5% | [16] 17.6% | [18] 56.6% | [17] 28.3%
active: [13] -1.51%

O=C(CCCCCCCC(=O)N1CCCCC1)N1CCCCC1
inactive: [1] 135% | [2] 103% | [3] 98.8% | [4] 98.7% | [5] 107% | [6] 115% | [7] 109% | [8] 111% | [9] 96.5% | [10] 89% | [11] 117% | [12] 96.4% | [13] 105% | [14] 92.2% | [15] 97.1% | [16] 94.8% | [17] 100%

COc1ccc(CN2C(=O)OC(C)(COC(C)=O)C2=O)cc1 (stereo not given)
inactive: [1] 94% | [2] 103% | [3] 104% | [4] 97.2% | [5] 104% | [6] 97.3% | [7] 107% | [8] 112% | [9] 108% | [10] 109% | [11] 91.9% | [12] 107% | [13] 107% | [14] 107% | [15] 96.3% | [18] 100% | [17] 112%

Cc1ccc(OCCOCCOCCOc2ccc(C)n(O)c2=S)c(=S)n1O
inactive: [1] 25.6% | [2] 31.2% | [3] 39.3% | [4] 38.5% | [5] 20.5% | [6] 64.9% | [7] 72% | [8] 15.9% | [9] 56.3% | [10] 16.4% | [11] 14% | [12] 50.4% | [13] 56.3% | [14] 24.5% | [15] 20.3% | [17] 30.8%
active: [16] 9.46%

COc1cc(OC)c2c(=O)c3c(CC=C(C)C)cc(OC)c(O)c3oc2c1
inactive: [1] 53.2% | [2] 81.7% | [3] 88.6% | [4] 96.2% | [5] 98.5% | [6] 96.6% | [7] 91.7% | [8] 92.8% | [9] 88.7% | [10] 78.8% | [11] 57.7% | [12] 77.5% | [13] 53.9% | [14] 99.7% | [15] 78.5% | [16] 81.6% | [17] 66.4%

COCCn1cc(-c2csc(-c3c[nH]c4ccccc34)n2)c2cccnc21
inactive: [2] 43.8% | [3] 38.6% | [4] 75.7% | [5] 44.3% | [6] 49.5% | [7] 41.8% | [8] 20.7% | [9] 57.4% | [10] 12.7% | [12] 21.8% | [14] 30.7% | [16] 16.6% | [17] 15.6%
active: [1] 8.15% | [11] 3.06% | [13] 2.9% | [15] 9.88%

CCOC(=O)/C(=C(/C)NCC(C)C)c1cc(O)c(O)c2c(C)cc(=O)[nH]c12
active: [8] 6.74%
inactive: [1] 18.4% | [2] 19.2% | [3] 23.8% | [4] 86.6% | [5] 25.8% | [6] 84.4% | [7] 61% | [9] 79.5% | [10] 17.2% | [11] 34.7% | [12] 63% | [13] 60.9% | [14] 31.8% | [15] 29.4% | [16] 10.1% | [17] 61.5%

COc1ccc(-c2cc(-c3cn(-c4cccc(Cl)c4)nc3-c3ccc(OC)cc3)on2)cc1
inactive: [1] 68.4% | [2] 88.3% | [3] 93.7% | [4] 111% | [5] 106% | [6] 98% | [7] 97.5% | [8] 103% | [9] 96.3% | [10] 100% | [11] 95% | [12] 121% | [13] 110% | [14] 106% | [15] 86.6% | [18] 101% | [17] 92.5%

N#C/C(=C\c1ccc(-c2cccc(Cl)c2)o1)C(=O)Nc1ncc(Cc2ccc(Cl)cc2)s1
active: [5] -45.5%
inactive: [1] 29.9% | [2] 81.1% | [3] 40.4% | [4] 47.1% | [6] 78% | [7] 30.5% | [8] 11.3% | [9] 24.4% | [10] 54.6% | [11] 20.7% | [12] 72.9% | [13] 56.5% | [14] 62.5% | [15] 54.4% | [16] 41.9% | [17] 48.6%

CN1C(=O)/C(=C/c2ccc(C(=O)Nc3ncc(Cc4cccc(C(F)(F)F)c4)s3)cc2)SC1=S
active: [13] -27.2%
inactive: [1] 52.6% | [2] 22.1% | [3] 59.8% | [4] 60.8% | [5] 34.4% | [6] 50.6% | [7] 56.7% | [8] 71.1% | [9] 63.9% | [10] 33.4% | [11] 30% | [12] 47.3% | [14] 38.2% | [15] 30.4% | [18] 49.6% | [17] 28%

O=C(Nc1ccccc1O)c1ccc(CNc2ccnc(C(F)(F)F)c2)cc1
active: [2] 1.91%
inactive: [1] 24.3% | [3] 38.8% | [4] 76.6% | [5] 52.5% | [6] 58.6% | [7] 59.9% | [8] 76.2% | [9] 50% | [10] 18.4% | [11] 32.1% | [12] 47.4% | [13] 45.3% | [14] 72.8% | [15] 50.1% | [16] 42.2% | [17] 62.6%

CC(=O)O[C@H]1CC[C@]2(C)[C@H]3CC=C4[C@@H]5CC(C)(C)CC[C@]5(C(=O)N5CCN(CCC#N)CC5)CC[C@@]4(C)[C@]3(C)CC[C@H]2C1(C)C
active: [5] -44.1% | [8] -9.23% | [16] -2.33%
inactive: [1] 13.7% | [2] 13.3% | [3] 29.6% | [4] 70.6% | [6] 60.6% | [7] 39.1% | [9] 61.2% | [10] 48.8% | [11] 29% | [12] 40.9% | [13] 31.5% | [14] 19.4% | [15] 11.6% | [17] 28.6%

CC1(C)N=C(N)N=C(N)N1c1ccc(S(=O)(=O)Nc2nccs2)cc1
inactive: [1] 104% | [2] 108% | [3] 104% | [4] 91.9% | [5] 104% | [6] 102% | [7] 100% | [8] 107% | [9] 103% | [10] 106% | [11] 95.6% | [12] 94.1% | [13] 102% | [14] 98.2% | [15] 103% | [16] 100% | [17] 101%

O=S(=O)(Nc1ccc2ccccc2c1)c1ccc(-c2cnc(C3CC3)o2)cc1
inactive: [1] 16.5% | [2] 12% | [3] 24.6% | [4] 48% | [5] 70.4% | [6] 32.7% | [7] 39.1% | [9] 13.4% | [11] 29.8% | [12] 62.6% | [14] 24.3% | [15] 22.1% | [18] 64.3% | [17] 24.7%
active: [8] 1.73% | [10] 9.69% | [13] -30.2%

O=C(/C=C/c1cn(-c2ccccc2)nc1-c1ccccc1)CCC(=O)NO
inactive: [1] 82.3% | [2] 99.3% | [3] 97.2% | [4] 118% | [5] 112% | [6] 98.8% | [7] 104% | [8] 99% | [9] 95.3% | [10] 101% | [11] 96.7% | [12] 101% | [13] 112% | [14] 108% | [15] 91.6% | [16] 84% | [17] 96.9%

Cc1ccc(-c2nc(SCC(=O)N3CCN(c4cc5c(cc4F)c(=O)c(C(=O)O)cn5C4CC4)CC3)nc(Cl)c2C#N)cc1
inactive: [1] 103% | [2] 104% | [3] 106% | [4] 96.4% | [5] 108% | [6] 89.2% | [7] 97.4% | [8] 109% | [9] 104% | [10] 102% | [11] 91.1% | [12] 103% | [13] 106% | [14] 103% | [15] 94.9% | [16] 101% | [17] 102%
